“And” between values parts separate entries of the source, which are not always exact repeats. Identical values can stand only once. About 83,000 compounds went through this panel and 20% of them were active in at least one assay; those are over-represented in the sample as a whole.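 Negative percent growth values reflect cell death: -40 means 40% of the cells present at the start died, and -100 means all died.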 Unmarked numbers belong to inactive results. The source made the active and inactive calls. How the source made its calls: active means growth percent below 10; inactive means the rest.

The source of these data is PubChem BioAssay (NCI).

Among the test systems are T-47D breast; BT-549 breast; MDA-MB-435 melanoma; SW-620 colon; MCF7 breast; HCT-116 colon; HCC-2998 colon; KM12 colon.
Holding throughout (test): NCI-60 one-dose screen, 48 h (100 = growth as untreated, 0 = no growth, -100 = all killed)
Holding throughout (settings): 10 µM unless noted

On to `COc1cc(OC)cc(-c2ccc(-c3ccc(C(=N)N)cn3)s2)c1`, for which the growth is 96.7% in the assay on T-47D breast; 95.1% with BT-549 breast; 82.5% with MDA-MB-435 melanoma; 5.08% (active) with SW-620 colon; 13% in the assay with MCF7 breast; -12.6% (active) in the assay with HCT-116 colon. The growth with HCC-2998 colon was 56.1%; in the assay on KM12 colon, 40.7%.
Regarding `C=C1C(=O)O[C@H]2[C@H]1CC/C(COC(=O)NCc1ccc(Cn3c(=O)sn(CCCI)c3=O)cc1)=C\CC[C@@]1(C)O[C@@H]21`, the growth in the assay on T-47D breast was 8.47% (active); in the assay on BT-549 breast it was 40.8%; in the assay on MDA-MB-435 melanoma it was 17.5%; with SW-620 colon it was -42.9% (active); with MCF7 breast it was 4.45% (active); in the assay on HCT-116 colon, -52% (active). For the same molecule, the figures for the growth in the assay with HCC-2998 colon and in the assay with KM12 colon were 104% and 100%, respectively.
For `CCN(CC)CC#CCOC(=O)[C@]1(C)CCC[C@]2(C)c3ccc(C(C)C)cc3CC[C@@H]12`, the growth is 78.6% with T-47D breast; 92.7% with BT-549 breast; 91.6% in the assay on MDA-MB-435 melanoma; 87.7% with SW-620 colon; 82.6% in the assay with MCF7 breast; 58.3% in the assay with HCT-116 colon. The growth with HCC-2998 colon was 91.5%; in the assay with KM12 colon, 85.3%.
Take `CC/C(=C(/c1ccc(Cl)cc1)c1ccc(OCCN2CCOCC2)cc1)c1ccccc1`: the growth in the assay on T-47D breast was 71.7%; with BT-549 breast, 117%; with MDA-MB-435 melanoma, 94.8%; with SW-620 colon it was 83.7%; in the assay with MCF7 breast it was 86.2%; with HCT-116 colon it was 77.6%. For the same molecule, the growth with HCC-2998 colon was 99.8%; in the assay on KM12 colon, 96.6%.
As to `N#CSc1c[nH]c2ccc(/C=C/C(=O)/C=C(/C=C/c3ccc4[nH]cc(SC#N)c4c3)OB(F)F)cc12`, the growth is -7.65% (active) with T-47D breast; -10.2% (active) in the assay with BT-549 breast; -77.4% (active) in the assay with MDA-MB-435 melanoma; 2.13% (active) in the assay with SW-620 colon; 7.23% (active) in the assay on MCF7 breast; -49.5% (active) in the assay on HCT-116 colon. The growth is 31.9% in the assay with HCC-2998 colon and 19.6% in the assay with KM12 colon.
As for `CC(=O)N1N=C(c2ccc(Nc3nc(Nc4ccc(F)cc4)nc(Nc4ccc(Cl)cc4)n3)cc2)CC1c1ccc(N(C)C)cc1` (configuration not stated), the growth was 24.3% in the assay on T-47D breast; 69.5% with BT-549 breast; 18.7% in the assay on MDA-MB-435 melanoma; 78.5% with SW-620 colon; 29.9% in the assay with MCF7 breast; 130% and 24.2% in the assay on HCT-116 colon. The figures for the growth in the assay with HCC-2998 colon and in the assay with KM12 colon were 22% and 55.5%, respectively.
As to `CCCn1nc(C(=O)N2CCCCC2)c2c1CCC(N1CCC(c3ccncc3)CC1)C2` (configuration not stated), the growth with T-47D breast is 99.5%; in the assay with BT-549 breast, 79.5%; with MDA-MB-435 melanoma, 102%; with SW-620 colon it was 104%; with MCF7 breast it was 99.6%; with HCT-116 colon, 99.4%. For the same molecule, the growth in the assay with HCC-2998 colon is 109%; with KM12 colon it was 103%.
For `O=C(Oc1ccc(CO[N+](=O)[O-])cc1)c1ccccc1`, the growth with T-47D breast is -37.4% (active); in the assay on BT-549 breast, -97% (active); in the assay on MDA-MB-435 melanoma, -94% (active); in the assay on SW-620 colon, -56.8% (active); in the assay on MCF7 breast, -54.4% (active); in the assay with HCT-116 colon, -86.2% (active). Moreover, the figures for the growth in the assay with HCC-2998 colon and in the assay on KM12 colon were -81.9% (active) and -78.9% (active), respectively.
As to `C=CCOc1ccc(/C=C2\SC(=S)N(CCc3ccc(O)cc3)C2=O)cc1`, the growth in the assay with T-47D breast was 82.8%; in the assay with BT-549 breast, 93.6%; with MDA-MB-435 melanoma, 77.5%; in the assay with SW-620 colon, 88.9%; with MCF7 breast, 86.5%; with HCT-116 colon, 99.6%. For the same molecule, the growth in the assay on HCC-2998 colon was 114%; with KM12 colon, 91.5%.
As for `COc1ccccc1/C=C1\COc2ccc(O)cc2C1=O`, the growth in the assay with T-47D breast was 82.8%; in the assay on BT-549 breast, 76.2%; with MDA-MB-435 melanoma it was 14.9%; in the assay with SW-620 colon it was 9.45% (active); with MCF7 breast, 12.8%; with HCT-116 colon, 42%. Besides, the growth in the assay on HCC-2998 colon was 113%; in the assay on KM12 colon it was 16.6%.
In the case of `COc1ccc(-c2cc(=O)c3c(O)cc(O)cc3o2)cc1`, the growth was 101% and 100% in the assay with T-47D breast; 109% in the assay on BT-549 breast; 96.3% and 96.5% in the assay on MDA-MB-435 melanoma; 106% and 105% with SW-620 colon; 117% and 106% with MCF7 breast; 103% and 94.5% in the assay on HCT-116 colon. Moreover, the growth was 102% and 104% in the assay on HCC-2998 colon; 91% and 93.1% in the assay with KM12 colon.
On to `COc1ccccc1/C=C1\COc2ccc(O)c(O)c2C1=O`, for which the growth in the assay with T-47D breast was 11.6%; in the assay with BT-549 breast it was 24.2%; in the assay on MDA-MB-435 melanoma, 8.84% (active); in the assay on SW-620 colon it was 3.71% (active); in the assay with MCF7 breast it was 14.8%; in the assay with HCT-116 colon, 8.37% (active). Also, the growth was 69.7% with HCC-2998 colon and 20.8% in the assay on KM12 colon.
Regarding `Nc1nc(N)c2c(n1)NC(c1cccc(Nc3ccnc4cc(C(F)(F)F)ccc34)c1)CC(c1ccc(F)cc1)=N2` (configuration not stated), the growth in the assay on T-47D breast was 68.3%; in the assay with BT-549 breast it was 100%; with MDA-MB-435 melanoma it was -24.7% (active); in the assay with SW-620 colon it was 26.4%; in the assay with MCF7 breast it was 16.7%; in the assay on HCT-116 colon, 22.4%. For the same molecule, the figures for the growth in the assay on HCC-2998 colon and in the assay on KM12 colon were 54% and 30.2%, respectively.
As to `Cc1ccc(C(=O)Nc2nc3c(s2)CN(Cc2ccccc2)CC3)cn1`, the growth in the assay on T-47D breast was 83.8%; in the assay with BT-549 breast it was 94.9%; with MDA-MB-435 melanoma, 7.68% (active); with SW-620 colon, 69.8%; in the assay on MCF7 breast, 64%; in the assay on HCT-116 colon it was 80.7%. The growth is 77.9% with HCC-2998 colon and 49.6% with KM12 colon.
